From PubChem BioAssay
The list is not random: actives were taken first. Their share in the collection is about 4.9%.
TIM10 inh – growth inhibitors of isogenic TIM10 control yeast, primary screen, counter-screen for tim10-1 yeast inhibitor project, luminescence, uHTS | 1.4% of 330,000 active | AID 463195, 2010 | inhibition, % at 10 µM | S. cerevisiae TIM10 strain growth, BacTiter-Glo luminescence, 24 h;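 active means inhibition of 40% or more at the single tested concentration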;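 further: wild-type TIM10 isogenic control strain grown at permissive 25 °C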
NALP3 yeast inh – NALP3 inflammasome inhibitors in reconstituted yeast, primary screen, luminescence, uHTS; Yeast reconstituted NLRP3/ASC/caspase-1, beta-gal luminescence, 24 h; inhibition, % at 10 µM; 0.39% of 330,000 active; AID 2825, 2010;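 active means inhibition of 50% or more; inactive means inhibition below 50%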;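 further: plate controls were induced DMSO wells for no effect and uninduced yeast grown without galactose for full effect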
tim10-1 inh – growth inhibitors of tim10-1 mutant yeast, primary screen, luminescence, uHTS; S. cerevisiae tim10-1 ts strain growth, BacTiter-Glo, 24 h; inhibition, % at 20 µM; 2.2% of 330,000 active; AID 463190, 2010;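 active means inhibition of at least 40%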;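 further: mutant grown at 25 °C; 0% = DMSO wells with yeast and 100% = wells holding no yeast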
SKKanGAS inh – S. pyogenes SKKanGAS growth inhibitors in kanamycin, primary screen, streptokinase expression inhibitor project, SKKanGAS strain, BacTiter-Glo luminescence | inhibition, % at 7.5 µM | AID 1662, 2009 | 6 h | 1.3% of 300,000 active;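 active means mean replicate score, as percent of positive control median, at least 50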;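 further: strain carries kanamycin resistance gene driven by streptokinase promoter and grows in 40 µg/ml kanamycin; loss of luminescence reflects streptokinase promoter inhibition or plain growth inhibition; 0% = median of DMSO wells and 100% = positive control at its reference dose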
NALP1 yeast inh – NALP1 inflammasome inhibitors in reconstituted yeast, colorimetric, S. cerevisiae, triplicate retest. AID 2071, 2009. S. cerevisiae NALP1/ASC/caspase-1 growth, X-gal OD620, 72 h. 0.61% of 280,000 active. inhibition, % at 10 µM; in the data active means inhibition mostly above about 24%, no sharp cut-off; inactive means mostly below about 32%
tim23-1 inh – growth inhibitors of tim23-1 mutant yeast, primary screen, luminescence, uHTS | S. cerevisiae tim23-1 growth, BacTiter-Glo luminescence, 24 h | inhibition, % at 20 µM | 1.3% of 330,000 active | AID 463212, 2010;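 active means growth inhibition of the mutant yeast at or above 50%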;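 further: temperature-sensitive mutant grown at 25 °C; plate controls were DMSO-treated mutant yeast for no effect and medium wells lacking yeast for full effect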
The depositor's hits bear a star; / = no result given.

SMILES	TIM10 inh	NALP3 yeast inh	tim10-1 inh	SKKanGAS inh	NALP1 yeast inh	tim23-1 inh
O=C(C1CCN(S(=O)(=O)c2cccs2)CC1)N1CCCC(C(F)(F)F)C1 (stereo unspecified)	-5.7	3.7	-23.4	-0.6	11.9	4.7
Cc1ccc2c(c1)nnn2C1CCN(C(=O)NC23CC4CC(CC(C4)C2)C3)CC1	-11.1	0.1	11.3	-16.7	38.8	3.0
O=C(NC(CSCc1ccccc1)C(=O)N/N=C/c1ccc(O)cc1O)c1ccc([N+](=O)[O-])cc1 (stereo unspecified)	25.0	7.0	30.5	70.7*	7.4	2.5
Cc1cc(-c2nnc(SCC(=O)Nc3ccccc3C(F)(F)F)o2)c(C)n1-c1ccccc1	0.7	7.1	-0.6	-2.7	43.8*	1.1
CCCOc1ccc(C(=O)NNC(=S)NC(=O)c2ccccc2)cc1	-4.4	12.7	-6.9	106.7*	-2.6	-3.4
CCOC(=O)CNC(=O)CNC(=O)Cn1ccc2ccccc2c1=O	6.8	6.8	10.2	3.9	39.5*	12.0
COc1cc(N2CCCC2)c(OC)cc1/C=C(/C#N)c1cccc(F)c1	/	/	/	-8.7	43.8*	/
CC(Oc1ccccc1)C(=O)N1CCC2(CC1)Oc1ccc(Cl)cc1C(=O)C21CC(c2ccccc2)=NO1 (stereo unspecified)	21.5	18.4	30.3	27.0	/	30.3
CC(=O)c1ccc(OC(=O)COc2ccccc2Cl)cc1	12.8	0.0	14.8	1.8	-7.1	4.0
CCN1CCN(c2c(Cl)cccc2NC(=O)c2ccc([N+](=O)[O-])o2)CC1	-8.3	35.8	-21.5	4.7	30.7*	1.1
CCCCCCN1N=C(C)C(C(=O)c2ccc(Cl)cc2)C1=O (stereo unspecified)	5.2	21.1	29.8	49.8*	-14.8	16.4
CCOC(=O)[C@@H]1[C@H]2COc3ccc(Br)cc3[C@@H]2N2C(=O)N(c3ccc(C)cc3)C(=O)[C@@]12C	8.5	2.3	12.6	/	/	26.3
Cc1ccc(Cc2cc(-c3ccc(C)cc3)n[nH]c2=O)cc1	11.9	10.2	-14.3	17.2	/	33.8
CC1=NCCN1S(=O)(=O)c1c(C(C)C)cc(C(C)C)cc1C(C)C	19.8	10.4	35.0	16.2	28.0*	21.1
COc1cc(O)ccc1/C=N/NC(=O)c1ccc([N+](=O)[O-])cc1	-1.6	-1.8	1.9	-5.3	9.8	-5.1
Cn1c(CNC(=O)CNC(=O)c2cccc(Cl)c2)cc(=O)n(C)c1=O	-0.5	11.4	-6.8	-0.4	19.7	-10.3
O=C(c1cc(-c2ccccc2Cl)nc2ccccc12)N1CCN(c2ccccc2O)CC1	20.2	17.7	22.9	28.0	/	40.2
CC(C)c1ccc(/C=C2\CC/C(=C\C=N\N(C)C)C2=O)cc1	26.7	7.1	36.8	-0.3	43.7*	31.9
Cc1ccc(C)c(-c2nnc(NC(=O)COc3ccccc3)o2)c1	4.1	40.5	5.8	104.9*	/	28.6
CCCc1nnc(NC(=O)c2cc3ccccc3oc2=O)s1	7.2	3.8	-10.6	6.7	40.4*	-1.2
CCCc1nnc(NC(=O)CC(=O)Nc2ccccc2C(=O)O)s1	-0.9	14.7	-4.0	-5.7	40.0*	-5.5
CS(=O)(=O)Nc1ccc(C2=NN(C(=O)C3CCCCC3)C(c3cccs3)C2)cc1 (stereo unspecified)	20.1	4.9	33.1	82.6*	38.4	19.4
CCOC(=O)C1=C(CC)Nc2ccccc2N=C1NC(=O)c1cc(C)on1	4.0	12.6	19.7	/	/	19.3
CC(=O)N1CCOc2ccc(S(=O)(=O)N3CCCCC3)cc21	0.5	8.5	2.6	5.5	-0.7	1.9
O=Nc1ccc(NOC(=O)c2ccc(Br)cc2)cc1	/	/	/	/	11.4	/
CCOc1ccc(C(=O)NC(=S)Nc2cccc(NC(=O)c3ccco3)c2)cc1[N+](=O)[O-]	-7.8	9.7	0.2	65.3*	23.2	0.4
CCCCCCCCOc1ccc(C(=O)O)cc1	-21.3	35.4	-22.4	/	/	9.7
COc1ccc(C2=NN(c3nc(-c4ccc(CNC(C)=O)cc4)cs3)C(c3ccco3)C2)cc1 (stereo unspecified)	7.5	17.2	6.2	18.8	24.7	12.9
c1ccc(-c2nc(N3CCN(c4ccccc4)CC3)nc(-n3ccnc3)n2)cc1	18.2	-2.3	16.3	60.5*	-12.0	-4.5
